Assay results: ChEMBL document CHEMBL4513216, “Probing the Open Global Health Chemical Diversity Library for Multistage-Active Starting Points for Next-Generation Antimalarials” (ACS Infect Dis, 2020)
Hit rate of the full screen: of about 65,000 compounds, about 2,100 (3.2%) showed an effect of 50% or more. The median lay at about -52%. Many of the other results were omitted from the sample, so strong results are more common in it than they were.

system: Plasmodium falciparum; assay: Screen against P. falciparum Asexual Blood Stage (ABS), at 5uM; type: functional, Dd2; conditions: tested at 5 uM

| Compound | INHIBITION [%] |
| --- | --- |
| CCc1c(C)sc2c1c(N)nc(=O)n2CCCN(C)C | -147 |
| Cc1csc(N2CCN(CC(=O)Nc3ccncc3)CC2C)n1 (stereo not given) | -32.7 |
| CN1[C@@H]2CC[C@H]1CN(C(=O)c1nnc3n1CCCCC3)CC2 | -58.6 |
| c1cnc(NC2COC3(CCN(Cc4ccoc4)CC3)C2)nc1 (stereo not given) | -27.7 |
| NC(=O)c1c(-c2ccc(Cl)cc2Cl)csc1NC(=O)CCCC(=O)O | -162 |
| Cc1noc(Cl)c1CCC(=O)N1CCc2sccc2C1 | 54.4 |
| O=C(NC1=NCCCN1c1ccc(Cl)cc1)c1cccc(Cl)c1 | -55.5 |
| CCn1cc(S(=O)(=O)N2CCCCCC2c2cc(C)on2)cn1 (stereo not given) | 16.1 |
| CCn1c(CN(C)Cc2csc(C)n2)nc2cc(F)ccc21 | 61 |
| CCc1cnc(N2C[C@@H]3C[C@H](C(=O)NCC(C)C)[C@H](C2)O3)nc1 | -47.5 |
| O=S1(=O)CCC(NCCn2cncc2-c2ccc3c(c2)CCCO3)C1 (stereo not given) | -91.4 |
| CCN(CC)C(CNS(=O)(=O)NCc1ccccc1)c1ccco1 (stereo not given) | 67 |
| N#CCCN(C(=O)CN1CCCC1c1cccs1)c1ccccc1F (stereo not given) | 40 |
| O=C(c1nn[nH]c1Nc1ccc(Cl)cc1)N1CCCCCC1 | 23.3 |
| Cc1cnc(CCN(C)C(=O)c2ccc(O)nc2C)s1 | -151 |
| CC(CNC(=O)c1cc(Cl)ccc1F)N1CCCC1 (stereo not given) | 12.4 |
| Cc1cncc(C(=O)NCCSCc2cccs2)c1 | -11 |
| CC(C)(NCc1cccc(C#N)c1)c1ccc2c(c1)OCO2 | 51.5 |
| c1coc(-c2[nH]c3ncccc3c2CN2CCCOCC2)c1 | -12.7 |
| CCCc1cc(C(=O)NC(COC)c2ccnn2C)no1 (stereo not given) | 4.52 |
| O=C(CCC(F)(F)F)N1CCCC2(CCC(=O)N(CC3CC3)C2)C1 (stereo not given) | -7.69 |
| CCN(C)C[C@@H]1CN(C(=O)c2cc(C(F)(F)F)n[nH]2)C[C@@H]1CO | -5.31 |

| Compound | INHIBITION [%] |
| --- | --- |
| COCC(=O)N1CCC2(CC1)CN(c1ccccn1)CCO2 | -89.8 |
| Cc1noc(C)c1CN1CCO[C@H]2CN(Cc3ccc(F)cc3)C[C@H]21 | 55.3 |
| Cc1nc(O)c2nnn(C[C@H]3CCCN3C(=O)c3ccccc3C)c2n1 | -51 |
| COc1ccc(OC)c(-n2nnnc2SCC2CCCN(C)C2)c1 (stereo not given) | 42.8 |
| Cc1nn(-c2ccccc2)c(C)c1-c1ccnc(N2CCC(O)CC2)n1 | -309 |
| c1cnc(-c2nc(CN3CCCC(N4CCCC4)C3)cs2)nc1 (stereo not given) | 51.7 |
| O=C(c1ncoc1C1CC1)N1CCCN(CCCc2ccccc2)CC1 | 69.7 |
| CCc1csc(C2CCCN(C(=O)c3ncccn3)C2)n1 (stereo not given) | -94 |
| CC/C=C(\C)CN1CCC(CNC(=O)c2c[nH]c(=O)c(Cl)c2)C1 (stereo not given) | -7.22 |
| Cc1cnn(CCNCc2csc(-c3ccc(C)o3)n2)c1 | -32.6 |
| Cn1nc(C2CCCN(Cc3ccccc3)C2)c2nccnc21 (stereo not given) | -26.5 |
| Cc1cc(Cc2ccccc2F)cc(C2CCCNC2)n1 (stereo not given) | 64.8 |
| CCC1CN(C(=O)NCc2cccnc2-n2cccn2)CCO1 (stereo not given) | -88.4 |
| O=C([C@@H]1CC[C@@H]2[C@@H](CCN2Cc2ccoc2)O1)N1CCCC1 | -94.6 |
| CC(C)c1ccc(CNC(C)c2ccc(S(C)(=O)=O)cc2)cc1 (stereo not given) | 53.6 |
| CCN(CC)Cc1ccc(C(=O)NC2CCc3cc(F)ccc32)o1 (stereo not given) | 16.3 |
| CC1=C[C@@H](CN2CCCC2)[C@H](C(C)C)C[C@H]1Cc1nnc(C)o1 | 0.0851 |
| Cn1cc(CN2CCCC(c3nccnc3-c3cccc(F)c3)C2)cn1 (stereo not given) | -45.2 |
| N[C@@H]1c2ccccc2C2(CCN(c3cccc(C(F)(F)F)n3)CC2)[C@H]1O | -35.9 |
| O=C(Cn1ccnc1)N1C[C@@H]2CC[C@H](Oc3ccc(Cl)cc3)[C@@H]2C1 | -41.4 |
| NC(=O)N1CCC2(CC1)CN(c1ccsc1)C(=O)CO2 | -60.1 |
| CCc1noc(C)c1C(=O)N1CCCCC1Cn1cc(C)cn1 (stereo not given) | -104 |

| Compound | INHIBITION [%] |
| --- | --- |
| Cc1cc(CN2CCCC2)cc(Oc2ccc3c(c2)CC(CN)O3)c1 (stereo not given) | 28.4 |
| COc1cc(OC)nc(N2CCCC(c3nccn3CCN(C)C)C2)n1 (stereo not given) | -23.1 |
| Cn1ccnc1NC[C@@H]1CCC[C@@H]2CN(CC3CC3)C[C@@H]21 | -46.7 |
| CCN1CCCC(O)(CN(C)Cc2c(C)nn(C)c2C)C1 (stereo not given) | -105 |
| Cc1ccc(S(=O)(=O)c2ncccc2CN2CCN(CCO)CC2)cc1 | -44.3 |
| Cc1cccc(N2CC[C@H]3CO[C@H](CN(C)Cc4ccco4)[C@H]3C2)n1 | 50.7 |
| CN(C)c1cc(C(=O)N2CCCCC2)ccn1 | -78.5 |
| CC(=O)N(Cc1ncc(C(C)C)o1)C1CCN(Cc2nccn2C)C1 (stereo not given) | -176 |
| Cc1nc(CN2CCN(CCCc3nc4ccccc4o3)CC2)no1 | -77.4 |
| Brc1csc(-c2noc(C3COCCO3)n2)c1 (stereo not given) | -301 |
| CCOC(=O)c1ccccc1NC(=O)CN(C)Cc1ccccc1Cl | 8.05 |
| CCCS(=O)(=O)N1CCC(NC(=O)c2cc3ccccc3s2)CC1 | 7.92 |
| Cn1cc(C[C@H]2[C@H](O)CCN2C(=O)c2ccsc2)cn1 | -51.7 |
| O=C1CC(c2ccc(F)cc2)c2cnn(C3CCCC3)c2N1 (stereo not given) | -115 |
| c1ccc2c(NC3CCc4ncnn4C3)ncnc2c1 (stereo not given) | -38 |
| O=C(c1cccs1)N1C[C@H]2CCC[C@@]2(COCC2CCOCC2)C1 | -18.1 |
| Cc1ncsc1CN1C[C@H](NC(=O)C2CCOCC2)[C@@H](C(C)C)C1 | -21.1 |
| COc1ccc(C(=O)NCc2ccco2)nn1 | -126 |
| CCCN1CCC(c2nc3ccc(NCc4ccccc4)cn3n2)CC1 | -1.75 |
| CC(C)Oc1ccccc1-c1cc(CN)ccc1F | 60.3 |
| O=C(CC1C=CCC1)Nc1ncn(CC(=O)N2CCCCCC2)n1 (stereo not given) | 23.2 |
| CCOCC(=O)N1Cc2nnn(C)c2C(COCc2ccccn2)C1 (stereo not given) | -123 |

| Compound | INHIBITION [%] |
| --- | --- |
| COCCOCC(=O)N1C[C@@H]2CC[C@H](Oc3ccccc3)[C@@H]2C1 | -114 |
| Cn1cc(C2CCCN2C(=O)CCCc2ccccn2)cn1 (stereo not given) | -94.3 |
| CN1CCN(Cc2cccnc2)C2(CCN(c3ncccn3)C2)C1=O (stereo not given) | -162 |
| CCCN1C[C@@H]2CC[C@H]1CN(Cc1ccc(-n3cccn3)cc1)C2 | 30.8 |
| Cc1cc(N(Cc2ccccn2)C2CC2)n2nc(C(F)(F)F)nc2n1 | -61.2 |
| CCc1n[nH]c(C2CN(C(=O)c3ccnc(N(C)C)c3)CCO2)n1 (stereo not given) | -77.2 |
| Cc1nccn1-c1ccc(N2CCC(NC(C)CC(C)C)CC2)cc1 (stereo not given) | 30.2 |
| COCCN1CCOCC12CCN(C(=O)c1c[nH]c3ccccc13)CC2 | -122 |
| CNS(=O)(=O)c1cccc(C(C)NCc2ccc(C)c(C)c2)c1 (stereo not given) | 63.4 |
| O=C1N(Cc2cccc(F)c2F)CCCC1(O)CNCc1ccccc1 (stereo not given) | 61.9 |
| O=C1CC[C@H]2CN(Cc3cccnc3)CC[C@H]2N1CCc1c[nH]cn1 | -154 |
| O=C(c1cccc(-n2cccn2)c1)N1CCCOC(CN2CCCC2)C1 (stereo not given) | 53.4 |
| Cc1nn(C)cc1CN1CCC(C2Nc3ccccc3S(=O)(=O)N2)CC1 (stereo not given) | -123 |
| CCC(=O)N1CCC2(CC1)COc1ccccc1S(=O)(=O)N(C)C2 | -29.3 |
| Cc1oc(-c2cc(F)cc(F)c2)nc1CN1C[C@@H](C)NC[C@@H]1C | 60.1 |
| Cc1nnc(NCc2cccnc2OCC(F)(F)F)c(C#N)c1C | -46.2 |
| CC(=O)Nc1nc2c(s1)C(C)(C)Nc1ccccc1S2 | -58.4 |
| c1cc(CN2C[C@H](OCC3CCOCC3)[C@H]3COC[C@H]32)co1 | -93 |
| Cc1nc2cc(CNC(=O)C3CC(=O)N(C4CCCC4)C3)ccc2n1C (stereo not given) | -135 |
| O=C(NCC1CC1)C1CCC2(CCN(C(=O)c3cnccn3)CC2)O1 (stereo not given) | -40.1 |
| CC(C)c1nn(C)c(N(C)C)c1CNCc1cccc2cccnc12 | 67.5 |
| Cn1ccnc1SCCNC1CCN(c2ncccn2)CC1 | -11.4 |

| Compound | INHIBITION [%] |
| --- | --- |
| Cn1c(=O)c2sccc2n(CC(=O)Nc2cccc(Cl)c2)c1=O | 59.4 |
| OC[C@@H]1CCCN1c1nccc(-c2c[nH]nc2-c2ccncc2)n1 | 68.3 |
| CS(=O)(=O)N1CC2(CCN(CC3CCCCC3)CC2)Cc2ccccc21 | 63.8 |
| Cc1ccc(-n2ncc(C(=O)NC3CCCCC3)c2N)cc1 | -125 |
| CN(C)c1cc2c(nn1)CCN(C(=O)C1Cc3ccccc3O1)C2 (stereo not given) | -78.5 |
| c1ccc2c(c1)CN(c1ncnc3c1CCNC3)CCO2 | 65.9 |
| OC1(CNCc2csc(-c3ncccn3)n2)CCCNC1 (stereo not given) | -26.6 |
| Cn1c2ccccc2c2ncn(CCN3CCOCC3)c(=O)c21 | -57.9 |
| Cc1nc(COc2ccc(CNCCn3cccn3)cc2)cs1 | -107 |
| COCc1ccccc1NCc1csc(NC(C)=O)n1 | -51.9 |
| Cc1nc(C2CCCN2C(=O)COc2ccccc2)ncc1C(N)=O (stereo not given) | -61 |
| CCC1(CC)Cc2ccccc2-c2nc(NCCO)[nH]c(=O)c21 | 1.11 |
| Cc1cnc(CNC2CCc3nc(C(C)C)nn3C2)cn1 (stereo not given) | -20.3 |
| Cc1ccc(C(C(=O)NCCc2nc(C)cc(C)n2)N(C)C)cc1 (stereo not given) | -102 |
| CC(C)c1nn(C)c(N(C)C)c1CNCc1cccnc1N(C)C | 21 |
| COc1ccc(F)c(CN2CCCC3(CCN(C4CCOCC4)C3)C2)c1 (stereo not given) | 3.41 |
| CN(C)C[C@@H]1CCC[C@@H]2CN(c3cccnc3)C[C@@H]21 | 56.4 |
| CCOCCNc1nc(-c2ccncc2)nc2c1CCNCC2 | -46.1 |
| O=C(O)c1nnn(-c2cccc(C(F)(F)F)c2)c1-c1ccncc1 | -16.4 |
| COc1ccc(F)c(CN2CCCC(O)(CNCc3ncc[nH]3)C2=O)c1 (stereo not given) | -93.5 |
| COc1ccc(NC2CCc3c2[nH]c(=O)n(C2CCCCC2)c3=O)cc1 (stereo not given) | -98.2 |
| Cc1ncoc1C(=O)N1CCOC(Cc2ccccc2)C1 (stereo not given) | -121 |
